The list is not random: actives were taken first. Their share in the collection is about 21%.
NS1 function inh: inhibitors of influenza NS1 protein function | Potency, µM (top dose mostly 46.1 µM), for inactives: at the highest dose activity, positive = more growth | actives 0.4% (n = 270,000) | AID 2326; calls by dose curve; note: potency is the fitted concentration of half-maximal effect; actives are rising curves; nearly all actives have a fitted effect of over 50% in size
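Read-out: OD600 growth recovery of NS1-expressing budding yeast. Cells grown overnight at 30C in -URA glucose medium, washed, resuspended and diluted 1:100 in 2% galactose assay medium, pH 6.0. Same strain lacking NS1 served as positive control.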
Shiga inhibitor: blocks Shiga toxin action in Vero cells; Vero cells, Shiga toxin protein synthesis inhibition reporter; inhibition, % at 38.7 µM; actives 9.2% (n = 290,000); in the data active = inhibition mostly above about 28%, no sharp cut-off; inactive = mostly below about 43%; note: 0% is about no effect
Cycloheximide cs: counter-screen for Shiga toxin inhibitors: cycloheximide protein synthesis inhibition. max response, %. actives 12% (n = 300,000). cell reporter, cycloheximide protein synthesis inhibition counterscreen; in the data active = max response mostly above about 13%, no sharp cut-off; inactive = mostly below about 14%; note: read at 38.3 µM for the half of the compounds with a filed dose; 0% is about no effect
Pf growth 48h: P. falciparum growth inhibition at 48 hours (one generation). actives 5.9% (n = 310,000). P. falciparum luciferase growth in erythrocytes, 48 h. Potency, µM (highest dose often 28.7 µM), inactives show at the highest dose activity change, negative = inhibition, most hits filed as inhibitors. AID 504832; note: potency is the fitted concentration of half-maximal effect; % is set by controls: 0 for no effect and ±100 for the full control effect
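Firefly luciferase activity from engineered P. falciparum reports growth; inhibitors lower the luminescent signal. Cultures contained 2% hematocrit erythrocytes at 0.1% final parasitemia.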
Pf growth 96h: inhibits malaria parasite growth, 96 h; actives 6.9% (n = 320,000); P. falciparum luciferase reporter growth, 96 h; Potency, µM (series often up to 28.7 µM), for the others: top-dose activity change, negative = inhibition, actives largely listed as inhibitors; note: potency is the fitted concentration of half-maximal effect; % is set by controls: 0 for no effect and ±100 for the full control effect
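P. falciparum expressing integrated firefly luciferase grown in erythrocytes (2% hematocrit, 0.05% parasitemia final) with compounds for 96 hours at 37 C, 5% CO2. Growth inhibition read as loss of luminescence after adding luciferase detection reagent.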
An asterisk follows results filed as active; i = inactive; ? = inconclusive; / = not tested or not shown. Unless noted, calls come from the whole dose curve; as a rule, active = well fitted inhibition curve with a large enough effect; inconclusive = small, poorly fitted or top-dose-only effect, or another doubt; inactive = no such curve, though single readings can be large or run the other way.

SMILES	NS1 function inh	Shiga inhibitor	Cycloheximide cs	Pf growth 48h	Pf growth 96h
CC(=O)Nc1ccc(/C=C/c2ccc3cccc([N+](=O)[O-])c3n2)cc1	7%	75*	23*	59%	?
C[C@@H]1COC(=O)O1	/	5	-1	/	/
Cc1cc(C)n(CC(C)NC(=O)c2cc(COc3c(F)cccc3F)on2)n1 (stereo unspecified)	1%	-11	5	-10%	i
Cc1cc(C)n(CCN(C)Cc2nc(Cc3ccccc3F)no2)n1	2%	5	12	68%	?
CCc1ccc(/C=N/N2CCN(c3ccccn3)CC2)cc1	12%	68*	37*	139%	42%
CCOC(=O)c1c(C)c(/C=N/Nc2ccccc2)n(C)c1C	-1%	30	13*	?	?
Cc1nn(-c2ccccc2)c2c1C(c1ccc(Cl)cc1)N(c1ccccc1)C(=O)N2 (stereo unspecified)	4%	-13	-2	13µM*	13µM*
NC(=O)CC(NC(=O)Cc1ccc(Cl)cc1)c1ccc(NC2CCCCCCC2)c([N+](=O)[O-])c1 (stereo unspecified)	11%	-2	-3	-4%	0%
CCOC(=O)N1CCN(C(=O)c2ccc(-n3c(C)ccc3C)cc2)CC1	5%	-17	-1	?	10µM*
C[C@H](CCC(=O)O)[C@H]1CC[C@]2(C)[C@@H]3C(=O)C[C@H]4C(C)(C)[C@@H](O)CC[C@]4(C)[C@H]3C(=O)C[C@@]12C	0%	/	/	/	/
COc1ccc(CNC(=O)C2COc3ccccc3O2)c(OC)c1 (stereo unspecified)	0%	103*	31*	-6%	-1%
Cc1ccnc(Nc2nc(-c3ccc(F)cc3)cs2)c1	-25%	100*	50*	0%	?
O=C(NCC(c1cccs1)N1CCOCC1)c1cn(-c2ccccc2)nc1-c1ccccc1 (stereo unspecified)	/	/	/	?	13µM*
c1ccc(CCc2nc(-c3cccnc3)no2)cc1	-21%	53*	22*	42%	?
COC(=O)c1ccc(NC(=O)[C@H](C)NC(N)=O)cc1	-2%	15	-2	103%	29%
COc1ccc(NC(=O)c2ccccc2NS(=O)(=O)c2ccc(CNC(C)=O)cc2)c(OC)c1	7%	-12	-4	-17%	-9%
COc1cc(/C=N/N2CCN(c3ccccc3OC)CC2)ccc1OC(C)=O	3%	/	19*	-5%	-18%
Fc1ccc(OCc2cc(-c3ccccc3)no2)cc1	-9%	90*	69*	/	81%
CN1CCN(C(=O)c2ccccc2NC(=O)c2ccc(C(C)(C)C)cc2)CC1	9%	10	14	-10%	?
CCCC(=O)Nc1ccccc1Sc1ncnc2scc(-c3ccccc3)c12	6%	1	-2	4.7µM*	18%
CCCC(=O)Nc1cccc(-c2nc3cc(C)c(C)cc3o2)c1	-9%	84*	39*	256%	370%
c1ccc(CCc2nc(-c3ccccc3)no2)cc1	-12%	129*	35*	118%	97%
COc1ccc2[nH]c(=O)c(CNc3ccc(C)cc3C)cc2c1	2%	70*	30*	26%	10%
Cc1ccccc1-c1nn(-c2ccc(F)cc2F)cc1CNC1CC1	3%	-2	-2	?	?
O=C(Nc1nc2ccccc2n1CCN1CCCC1)C1CCCCC1	-8%	-48	-2	?	75%
SMILES	NS1 function inh	Shiga inhibitor	Cycloheximide cs	Pf growth 48h	Pf growth 96h
Cc1c(C(=O)NN2CCN(C)CC2)cccc1[N+](=O)[O-]	-1%	-10	0	18%	-5%
COc1ccc(N2C(=O)CCC(C(=O)N3CCCCCC3)C2c2ccc(OC)c(OC)c2)cc1 (stereo unspecified)	2%	-21	-4	21%	-7%
O=C(N/N=C\c1ccc2c(c1)OCO2)c1ccco1	-12%	59*	28*	196%	-8%
CCOc1ccc(N(CC(=O)Nc2cccnc2)S(C)(=O)=O)cc1	5%	-18	-5	-3%	-29%
Cn1ccc(C(=O)N/N=C/c2ccncc2)n1	9%	28*	32*	4%	-24%
C=CCNC(=O)c1ccccc1NC(=O)C1CCN(S(=O)(=O)c2ccc(SC)cc2)CC1	-2%	3	-1	?	19%
CN(C)C(=O)c1ccc(Nc2nc(-c3cccs3)nc3ccccc23)cc1	-5%	24	6	10µM*	10µM*
O=C(CNS(=O)(=O)c1ccc(Br)cc1)N1CCN(Cc2ccccc2)CC1	6%	-13	1	3%	?
Cc1cccc(-c2nnc(N)s2)c1	-11%	21	7	13%	63%
Cc1ccc(C(=O)Nc2cc(Cl)ccc2-n2cncn2)o1	/	/	/	3%	14%
Cn1c(-c2c(N)n(-c3ccccc3)c3nc4ccccc4nc23)nc2ccccc21	16%	9	5	9.3µM*	6.6µM*
Cc1[nH]c2ccccc2c1/C=N\NC(=O)CNc1ccc2c(c1)OCO2	23%	-23	13	20%	-11%
N[C@@H](Cc1ccccc1)C(=O)N1CCC(C(=O)NCC(=O)NCC(=O)O)CC1	5%	-3	-3	2%	8%
Cc1ccc(NC(=O)CN(C)C(=O)c2cccc(S(=O)(=O)NCc3cccs3)c2)cc1	/	/	/	?	-11%
COc1ccc2c(c1)OC13CCCCC1C2C(C(=O)c1ccccc1)C(=O)N3 (stereo unspecified)	-1%	-19	1	/	-41%
CC(C)C(=O)N/N=C/c1ccc(OCc2ccccc2)cc1	-65%	27	3	18%	59%
O=C(NCCCN1CCOCC1)c1ccc(Br)cc1	3%	30	9	/	-1%
Cc1ccc(OCC(=O)N/N=C\c2ccc(C)o2)c(C)c1	/	-12	6	7%	46%
Cc1ccc2nc(C3CCCN(C(=S)Nc4ccccc4C)C3)[nH]c2c1 (stereo unspecified)	-2%	29	14	-17%	0%
O=C(CNC(=O)c1cccc(Br)c1)N/N=C/c1ccc2c(c1)OCO2	-24%	79*	24*	18%	28%
CCOC(=O)c1c(C)c(C(=O)NCCc2ccccc2)c(C)n1C	/	104*	40*	178%	-2%
COCC(=O)Nc1sc2c(c1C(=O)OC)CCC(C)C2 (stereo unspecified)	-1%	37	12*	3%	/
COc1ccc(/C=N/Nc2nncn2N)cc1Br	-90%	/	22*	?	?
O=C(N/N=C/c1cccc(O)c1)c1ccc2c(c1)OCCO2	-3%	9	9	144%	150%
COc1ccc2[nH]c(=O)c(CNc3cc(C)ccc3C)cc2c1	-1%	43*	14*	-17%	-2%
COC(=O)c1ccc(NC(=O)c2cccc(NC(=O)c3ccccc3)c2)cc1	7%	52	-1	-16%	8.3µM*
CCCCCCSc1nsc(NC(C)=O)n1	-15%	59*	30*	122%	5%
Cc1noc(C)c1COc1ccc(C(=O)OCC(=O)NC2CCCCC2C)cc1 (stereo unspecified)	-13%	-9	-6	12%	54%
O=[N+]([O-])c1cccc(/C([O-])=C(/C(=S)Nc2cccc3ccccc23)[n+]2ccccc2)c1	?	64*	27*	9.3µM*	?
